Structures are written as SMILES. Calls of active or inactive are those of the source. Calls come from the whole dose curve; as a rule, active = well fitted curve in the direction sought with a large enough effect in the repeat runs; inconclusive = weak or mixed curves; inactive = flat fitted curve, though single readings scatter.

40 compounds from PubChem BioAssay (Tox21) can be followed below.
% is set by controls: 0 for no effect and ±100 for the full control effect.

The test is described as follows: qHTS assay to test for compound auto fluorescence at 590 nm (red) in HepG2 cells (AID 720674). Particulars: HepG2 autofluorescence, red 540/590 nm, 1 h; series mostly up to 91.3 µM; fluorescence, relative to Rose Bengal: at the top concentration. From the text: U.S. Tox21 Program National Center for Advancing Translational Sciences [NCATS] NIH Chemical Genomics Center [NCGC] U.S. Environmental Protection Agency [EPA] National Institutes of Environmental Health Sciences [NIEHS] National Toxicology Program [NTP] U.S. Food and Drug Administration [FDA] Tox21 Assay Overview: Compound auto fluorescence often interferes with screening of the compound library against various biological targets and signaling pathways. Some of these compounds may have fluorophoric properties. Such properties may interfere with the assay outputs resulting in false positives and/or negatives. To decrease such complications and ensure the compound activities are relevant in terms of biological response, the Tox21 10K compound library was screened for auto fluorescence. From the fluorophores used as reporter signals in our screening assays, the auto fluorescence equivalencies of compounds against three fluorophores have been evaluated: Triamterene, Fluorescein and Rose Bengal sodium for blue, green and red fluorescence, respectively. The fluorescence intensities were measured using Excitation/Emission wavelengths at 405/460nm, 485/535nm and 540/590nm for blue, green and red labels, respectively. This assay includes the red fluorescence data.
Tox21 Assay Protocol Summary: 2,000 HepG2 cells in 5 uL of culture medium (MEM containing 10% FBS) per well were dispensed into black wall/clear bottom 1536-well plates using a Multidrop Combi Dispenser (ThermoFisher Scientific, Waltham, MA). The assay plates were incubated overnight at 37 C to allow cell attachment to the well bottom, followed by the transfer of 23 nL compound or DMSO vehicle by a pintool work station (Kalypsys , San Diego, CA). After the assay plates were incubated for 1 hr at 37 C and 5% CO2, fluorescence intensities in the assay plates were measured by an Envision (PerkinElmer, Shelton, CT) plate reader using three labels for measuring blue, green and red fluorescence at […] 460, 535 and 590 nm respectively.
Regarding `CC(C)CCCCCCN`, the “fluorescence, relative to Rose Bengal” value is 0.261% (inactive).

`CCCCNc1ccccc1`: the “fluorescence, relative to Rose Bengal” value is -0.0498% (inactive). `FC(F)(F)C(F)(F)C(F)(F)C(F)(F)C(F)(F)C(F)(F)C(F)(F)C(F)(F)C(F)(F)C(F)(F)F`: the fluorescence, relative to Rose Bengal was 0.158% [at 9.17 µM] (inactive). Regarding `NS(=O)(=O)c1cc2c(cc1C(F)(F)F)NC(Cc1ccccc1)NS2(=O)=O` (stereo not given), the fluorescence, relative to Rose Bengal is 0.0251% [at 18.6 µM] (inactive). Turning to `O=Cc1ccccc1[N+](=O)[O-]`, the “fluorescence, relative to Rose Bengal” value was 0.57% (inactive). On the same count and under the same terms, the same measure for `COc1cc(C)cc(O)c1`: -0.0818% (inactive); for `C=C[Si](OC)(OC)OC`: -0.069% (inactive); for `C=C(C)C(=O)NCCC[N+](C)(C)C`: 0.0096% (inactive). Same read-out and setting: next, `Cn1cnc2c(=O)[nH]c(N)nc21`: 0.0985% (inactive); `O=C(O)C(O)[C@H](O)[C@@H](O)[C@H](O)[C@H](O)CO` (stereo not given in full): -0.12% [at 95.7 µM] (inactive); `O=S(=O)(c1cccc2cnccc12)N1CCCNCC1`: 0.256% [at 46 µM] (inactive). In the case of `Cc1nccn1CC1CCc2c(c3ccccc3n2C)C1=O` (stereo not given), the result was inactive. In the case of `O=C(O)/C=C/c1ccc(/C=C/C(=O)O)cc1`, the “fluorescence, relative to Rose Bengal” value was -0.183% [at 46 µM] (inactive).

Turning to `CC1(C)SC(C)(C)SC(C)(C)S1`, the “fluorescence, relative to Rose Bengal” value is -0.0926% (inactive).

For the compound `CO[Si](OC)(OC)OC`, the “fluorescence, relative to Rose Bengal” value was -0.164% (inactive). Still for that read-out and setting: next, `CCCCC=O`: 0.246% (inactive); `CCCCN(CCO)CCO`: 0.0626% (inactive).

As to `OC/C=C/c1ccccc1`, the result was inactive. As for `CCCCCCOC(=O)CC(CC(=O)OCCCCCC)(OC(=O)CCC)C(=O)OCCCCCC`, the “fluorescence, relative to Rose Bengal” value was 0.193% (inactive). Consider `NC(=O)c1ncn([C@@H]2O[C@H](CO)[C@@H](O)[C@H]2O)c1O`, for which the “fluorescence, relative to Rose Bengal” value was -0.473% [at 46 µM] (inactive).

Regarding `CN(C)N=Nc1ccccc1`, the “fluorescence, relative to Rose Bengal” value was 0.0603% (inactive).

Regarding `Nc1cc(C(Cl)=C(Cl)Cl)c(S(N)(=O)=O)cc1S(N)(=O)=O`, the compound was classed as inactive. As for `C=C(C)[C@H]1CC=C(C)CC1`, the “fluorescence, relative to Rose Bengal” value was -0.0597% (inactive). The same measure, in the same setting: next, `C[C@H](O)C(=O)Nc1c(I)c(C(=O)NC(CO)CO)c(I)c(C(=O)NC(CO)CO)c1I`: 0.0368% [at 18.6 µM] (inactive). Regarding `C/C=C1\C(=O)C[C@H]2[C@@H]3CCC4=CC(=O)CC[C@]4(C)[C@H]3CC[C@]12C`, the “fluorescence, relative to Rose Bengal” value is 0.0842% [at 46 µM] (inactive).

For the compound `O=C1C(CCS(=O)c2ccccc2)C(=O)N(c2ccccc2)N1c1ccccc1` (stereo not given), the fluorescence, relative to Rose Bengal was -0.0311% [at 18.6 µM] (inactive). Regarding `O=C(O)c1ccccc1-c1ccc(C(F)(F)F)cc1`, the “fluorescence, relative to Rose Bengal” value was -0.411% [at 46 µM] (inactive). On to `CCCC(=O)O[C@]1(C(=O)CCl)[C@@H](C)C[C@H]2[C@@H]3CCC4=CC(=O)C=C[C@]4(C)[C@@]3(F)C(=O)C[C@@]21C`, for which the “fluorescence, relative to Rose Bengal” value was 0.18% [at 46 µM] (inactive). Still for that read-out and setting: the same measure for `O=C(O)Cc1cc(I)c(Oc2cc(I)c(O)c(I)c2)c(I)c1`: 0.0636% (inactive); for `CC(C)c1cccc(O)c1`: -0.0418% [at 95.7 µM] (inactive). The same measure, in the same setting: the same measure for `CC(C)(O)C(=O)c1ccc(OCCO)cc1`: 0.141% (inactive); for `OCCCCCCO`: 0.0143% [at 95.7 µM] (inactive).

Regarding `CCN(CC)C(=O)c1ccc(O)c(OC)c1`, the compound was classed as inactive. Consider `CC(C)(O)c1ccccc1`, for which the “fluorescence, relative to Rose Bengal” value was -0.0133% (inactive). Still for that read-out and setting: next, `CCN1CCCC(OC(=O)C(c2ccccc2)c2ccccc2)C1` (stereo not given): 0.0398% [at 18.6 µM] (inactive). In the case of `CCCC=O`, the “fluorescence, relative to Rose Bengal” value is 0.25% (inactive). Turning to `CCCC(C)C(=O)O` (stereo not given), the “fluorescence, relative to Rose Bengal” value is -0.135% (inactive). `O=C(O)c1cccc(C(=O)O)n1`: the “fluorescence, relative to Rose Bengal” value is -0.0971% (inactive). The same measure, in the same setting: next, `Cn1ccc2cc3c(cc21)CCN3C(=O)Nc1cccnc1`: -0.204% [at 46 µM] (inactive).

As to `CCn1cc(C(=O)O)c(=O)c2cc(F)c(N3CCN(C)CC3)cc21`, the “fluorescence, relative to Rose Bengal” value is 0.112% [at 46 µM] (inactive).
